Experimental findings from paper PMC4081100, “A DNA-binding-site landscape and regulatory network analysis for NAC transcription factors in Arabidopsis thaliana” are described below.

Test in all cases: universal protein binding microarray (PBM); transcription factors of Arabidopsis thaliana; high values mean tight binding
In test [1] the target is T1, GST-ANAC092(1-176) (Arabidopsis thaliana, UniProt Q9FKA0 1-176).
T1 sequence: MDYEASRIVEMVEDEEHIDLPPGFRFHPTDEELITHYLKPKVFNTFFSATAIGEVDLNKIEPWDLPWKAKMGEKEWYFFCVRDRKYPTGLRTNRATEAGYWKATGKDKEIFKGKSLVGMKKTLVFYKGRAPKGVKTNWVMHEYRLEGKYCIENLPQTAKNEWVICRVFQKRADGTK
The note with it: protein: recombinant; tags: GST; chain copies: 2; dsDNA, one strand shown. The method in brief: (§1)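 Binding is expressed as the normalised enrichment score (E-score). Proteins carrying a GST tag, whether NAC-domain, full-length or DNA-binding-domain forms, were induced in cells, and zinc acetate was added for zinc-finger proteins. After purification on glutathione–Sepharose 4B and quantification by A280 or anti-GST western blot, each was applied in duplicate at 200 to 500 nM final to custom all-10-mer Agilent 4 × 180K arrays made double-stranded by primer extension. Gapped and ungapped 8-mers were scored.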

Test [2] deals with T2, GST-ANAC019 NAC domain (Arabidopsis thaliana, UniProt Q9C932 14-162).
T2 sequence: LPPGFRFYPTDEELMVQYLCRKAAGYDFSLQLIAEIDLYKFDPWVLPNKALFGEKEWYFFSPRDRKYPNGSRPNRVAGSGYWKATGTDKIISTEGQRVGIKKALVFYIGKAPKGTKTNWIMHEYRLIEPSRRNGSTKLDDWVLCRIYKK
The note with it: protein: recombinant; tags: GST; chain copies: 2; dsDNA, one strand shown. Put shortly:
as §1

Test [3] has as its target T3, GST-ANAC055(1-171) (Arabidopsis thaliana, UniProt Q9LDY8 1-171).
T3 sequence: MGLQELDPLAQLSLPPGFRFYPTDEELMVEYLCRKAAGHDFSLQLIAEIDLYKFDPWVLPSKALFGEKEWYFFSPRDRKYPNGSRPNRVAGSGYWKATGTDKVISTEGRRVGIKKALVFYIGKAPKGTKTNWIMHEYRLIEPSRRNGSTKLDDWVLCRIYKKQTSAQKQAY
The note with it: protein: recombinant; tags: GST; chain copies: 2; dsDNA, one strand shown. The method in brief:
as §1

Test [4] deals with T4, GST-ANAC092(1-285) full length (Arabidopsis thaliana, UniProt Q9FKA0 1-285).
T4 sequence: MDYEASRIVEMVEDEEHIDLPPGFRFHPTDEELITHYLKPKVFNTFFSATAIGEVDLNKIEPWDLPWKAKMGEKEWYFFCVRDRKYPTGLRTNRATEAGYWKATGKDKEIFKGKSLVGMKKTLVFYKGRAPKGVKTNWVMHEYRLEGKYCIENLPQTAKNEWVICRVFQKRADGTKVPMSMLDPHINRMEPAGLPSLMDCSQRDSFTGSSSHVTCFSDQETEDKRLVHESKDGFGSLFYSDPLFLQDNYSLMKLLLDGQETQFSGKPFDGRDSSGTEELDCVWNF
The note with it: protein: recombinant; tags: GST; chain copies: 2; dsDNA, one strand shown. The method in brief: as §1

For test [5], the target named is T5, GST-NST2(1-184) (Arabidopsis thaliana, UniProt Q9M274 1-184).
T5 sequence: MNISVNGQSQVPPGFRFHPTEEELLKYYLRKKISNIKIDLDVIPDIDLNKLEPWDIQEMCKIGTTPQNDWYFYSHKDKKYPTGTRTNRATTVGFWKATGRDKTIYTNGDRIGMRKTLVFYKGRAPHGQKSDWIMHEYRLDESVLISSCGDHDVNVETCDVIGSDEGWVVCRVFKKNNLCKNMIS
As to conditions: protein: recombinant; tags: GST; chain copies: 2; dsDNA, one strand shown. Put shortly:
as §1

For test [6], the target named is T6, GST-SND1(1-203) (Arabidopsis thaliana, UniProt Q9LPI7 1-203).
T6 sequence: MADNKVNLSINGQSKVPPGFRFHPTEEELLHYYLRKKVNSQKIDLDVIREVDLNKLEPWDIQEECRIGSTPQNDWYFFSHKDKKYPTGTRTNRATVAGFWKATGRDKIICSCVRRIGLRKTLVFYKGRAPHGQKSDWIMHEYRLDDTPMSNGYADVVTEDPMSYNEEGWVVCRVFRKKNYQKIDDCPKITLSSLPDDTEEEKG
As to conditions: protein: recombinant; tags: GST; chain copies: 2; dsDNA, one strand shown. Put shortly:
as §1

The target of test [7] is T7, GST-VND3 NAC domain (Arabidopsis thaliana, UniProt Q9FH59 12-162).
T7 sequence: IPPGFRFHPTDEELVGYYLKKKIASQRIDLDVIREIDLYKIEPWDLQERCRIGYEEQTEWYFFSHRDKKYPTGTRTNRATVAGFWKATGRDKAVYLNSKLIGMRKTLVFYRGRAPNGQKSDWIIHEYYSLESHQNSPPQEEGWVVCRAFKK
As to conditions: protein: recombinant; tags: GST; chain copies: 2; dsDNA, one strand shown. The method in brief: as §1

The target in test [8] is T8, GST-VND7 NAC domain (Arabidopsis thaliana, UniProt Q9C8W9 9-158).
T8 sequence: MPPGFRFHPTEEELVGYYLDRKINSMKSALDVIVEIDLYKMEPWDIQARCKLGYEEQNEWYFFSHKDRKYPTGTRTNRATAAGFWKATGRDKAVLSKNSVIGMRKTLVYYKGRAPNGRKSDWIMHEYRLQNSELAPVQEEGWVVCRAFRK
As to conditions: protein: recombinant; tags: GST; chain copies: 2; dsDNA, one strand shown. Put shortly:
as §1

For test [9], the target named is T9, GST-ATAF1 NAC domain (Arabidopsis thaliana, UniProt Q39013 7-158).
T9 sequence: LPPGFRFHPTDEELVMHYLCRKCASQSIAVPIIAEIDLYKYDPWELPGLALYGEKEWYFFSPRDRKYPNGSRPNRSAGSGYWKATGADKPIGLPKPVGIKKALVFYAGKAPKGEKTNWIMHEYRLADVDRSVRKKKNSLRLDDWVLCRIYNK
As to conditions: protein: recombinant; tags: GST; chain copies: 2; dsDNA, one strand shown. Put shortly: as §1

Test [10] addresses T10, GST-NAP(1-166) (Arabidopsis thaliana, UniProt O49255 1-166).
T10 sequence: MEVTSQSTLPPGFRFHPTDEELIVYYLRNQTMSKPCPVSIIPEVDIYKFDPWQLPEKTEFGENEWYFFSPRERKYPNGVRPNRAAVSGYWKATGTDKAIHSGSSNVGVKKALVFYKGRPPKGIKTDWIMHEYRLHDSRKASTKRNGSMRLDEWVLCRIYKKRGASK
As to conditions: protein: recombinant; tags: GST; chain copies: 2; dsDNA, one strand shown. The method in brief: as §1

The target of test [11] is GST-NTL6(1-168) (Arabidopsis thaliana, UniProt Q9SCK6 1-168). As to conditions: protein: recombinant; tags: GST; chain copies: 2; dsDNA, one strand shown. Put shortly:
as §1

For test [12], the target named is GST-WRKY1(266-371) (Arabidopsis thaliana, UniProt Q9SI37 266-371). The note with it: protein: recombinant; tags: GST; dsDNA, one strand shown. Put shortly:
as §1

Test [13] deals with T11, GST-NTL8 NAC domain (Arabidopsis thaliana, UniProt Q9XIN7 14-156).
T11 sequence: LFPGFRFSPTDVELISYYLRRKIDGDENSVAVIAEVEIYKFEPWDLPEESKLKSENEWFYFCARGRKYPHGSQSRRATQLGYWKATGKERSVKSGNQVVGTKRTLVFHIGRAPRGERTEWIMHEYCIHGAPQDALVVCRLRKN
The note with it: protein: recombinant; tags: GST; chain copies: 2; dsDNA, one strand shown. Put shortly: as §1

Sequence of GST-NTL6(1-168) (Q9SCK6 1-168): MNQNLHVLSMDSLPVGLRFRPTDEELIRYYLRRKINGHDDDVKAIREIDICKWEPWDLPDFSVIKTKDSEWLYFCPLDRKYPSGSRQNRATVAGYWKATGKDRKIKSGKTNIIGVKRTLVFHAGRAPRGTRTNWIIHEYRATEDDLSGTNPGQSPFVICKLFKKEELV
Sequence of GST-WRKY1(266-371) (Q9SI37 266-371): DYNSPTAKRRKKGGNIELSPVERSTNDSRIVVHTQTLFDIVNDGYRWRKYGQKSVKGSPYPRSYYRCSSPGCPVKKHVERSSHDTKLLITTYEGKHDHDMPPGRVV

Turning to GCACGCTA, the binding signal came to 0.445 E-score in test [1]; 0.207 E-score in test [2]; 0.117 E-score in test [3]; 0.474 E-score in test [4]; 0.173 E-score in test [5]; 0.409 E-score in test [6]. Further, the figures for the binding signal in test [7] and in test [8] were 0.111 E-score and 0.0845 E-score, respectively.
Take ACGCCATC: the binding signal in test [1] worked out at 0.421 E-score; in test [3] it was 0.098 E-score; in [9] it was 0.0609 E-score; in test [4], 0.453 E-score; in test [10] it was 0.171 E-score; in test [5], 0.237 E-score. Moreover, the binding signal in test [6] is 0.41 E-score; in test [7] it was 0.125 E-score; in test [8] it was 0.108 E-score.
For the sequence TCGGTCAA, the binding signal in test [1] turned out to be 0.132 E-score; in test [11] it was 0.0645 E-score; in [3], 0.0819 E-score; in test [10], 0.097 E-score; in test [5] it was 0.0703 E-score; in [6] it was 0.0612 E-score. The binding signal in test [7] was 0.0724 E-score; in test [12] it was 0.49 E-score.
For the sequence CTTCCTTA, the binding signal in test [1] amounted to 0.158 E-score; in test [11] it was 0.447 E-score; in [2], 0.0721 E-score; in test [4] it was 0.104 E-score; in test [5], 0.151 E-score; in test [13] it was 0.223 E-score. The binding signal in test [6] was found to be 0.21 E-score; in [7] it was 0.0785 E-score; in [12], 0.0845 E-score.
For TTAAGAAA, the binding signal in test [1] stood at 0.151 E-score; in test [11] it was 0.461 E-score; in [3], 0.0935 E-score; in test [9], 0.195 E-score; in [4], 0.227 E-score; in test [5] it was 0.142 E-score. Besides, the binding signal in [13] came to 0.273 E-score; in [6] it was 0.367 E-score; in test [7], 0.0817 E-score; in test [12], 0.116 E-score.
Turning to GGTCAAAA, the binding signal in [1] was determined as 0.0966 E-score; in test [11] it was 0.101 E-score; in test [3], 0.0727 E-score; in [13], 0.116 E-score; in [6] it was 0.123 E-score; in test [7], 0.0741 E-score. Moreover, the binding signal in test [12] amounted to 0.478 E-score.
For ACAAGTTA, the binding signal in test [1] was 0.362 E-score; in [3], 0.106 E-score; in test [9] it was 0.162 E-score; in test [4], 0.41 E-score; in test [5], 0.194 E-score; in [6], 0.216 E-score. In addition, the results for the binding signal in test [7] and in test [8] were 0.152 E-score and 0.146 E-score, respectively.
Consider ACGCTACT, for which the binding signal in test [1] came out at 0.385 E-score; in test [2], 0.123 E-score; in test [3] it was 0.226 E-score; in test [9], 0.288 E-score; in [4] it was 0.425 E-score; in [10], 0.236 E-score. Also, the binding signal was 0.314 E-score in [5]; 0.0894 E-score in test [13]; 0.394 E-score in test [6]; 0.241 E-score in [7]; 0.092 E-score in [12].
